In general, inhibition refers to the relative decrease from the control value, in per cent.

We go through 97 compounds from PubChem BioAssay AID1903 (Southern Research Specialized Biocontainment Screening …, 2009).

Values joined by “and” are separate entries in the source; they are usually repeats but may differ in a detail not shown here. Identical values can stand only once. The campaign covered roughly 310,000 compounds. About 1,200 (0.39%) were called active. The rule behind the calls is not given here. Not all results are given here. Measured potencies and affinities stand elsewhere.

The target in the assay is Large T antigen (Simian virus 40) (UniProt P03070). As to the kind of experiment: SV40 large T antigen inhibitors, biochemical (AID 1903). As to conditions: SV40 large T antigen ATPase/helicase inhibition assay; at 20 µM; stronger effect = higher value.
Large T antigen (Simian virus 40), sequence (P03070 whole entry, looked up): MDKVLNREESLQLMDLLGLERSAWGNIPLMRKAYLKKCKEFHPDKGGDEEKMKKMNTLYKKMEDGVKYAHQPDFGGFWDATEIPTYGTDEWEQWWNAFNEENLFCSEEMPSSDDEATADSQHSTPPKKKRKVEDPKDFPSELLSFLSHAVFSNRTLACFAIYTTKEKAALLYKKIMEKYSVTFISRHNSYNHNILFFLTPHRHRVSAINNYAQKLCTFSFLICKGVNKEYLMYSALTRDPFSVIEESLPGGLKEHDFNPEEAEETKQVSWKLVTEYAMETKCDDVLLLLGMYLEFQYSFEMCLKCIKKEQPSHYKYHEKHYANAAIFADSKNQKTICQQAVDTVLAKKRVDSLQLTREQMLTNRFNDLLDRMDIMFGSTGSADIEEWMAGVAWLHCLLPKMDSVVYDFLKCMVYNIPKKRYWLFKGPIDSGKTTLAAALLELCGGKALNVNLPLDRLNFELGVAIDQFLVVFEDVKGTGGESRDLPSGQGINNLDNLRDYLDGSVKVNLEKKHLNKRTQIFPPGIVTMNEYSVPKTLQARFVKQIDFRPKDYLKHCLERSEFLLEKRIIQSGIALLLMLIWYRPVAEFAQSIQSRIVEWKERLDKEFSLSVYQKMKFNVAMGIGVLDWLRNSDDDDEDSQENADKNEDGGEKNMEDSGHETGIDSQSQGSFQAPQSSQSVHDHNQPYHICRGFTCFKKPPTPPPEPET
`CCn1c(=O)n(CC)c2cc(S(N)(=O)=O)ccc21`: the inhibition is 3.97% (inactive). Under `CCn1c(=O)n(CC)c2cc([N+](=O)[O-])ccc21` stands -2.72% (inactive); under `O=C(COc1ccccc1Cl)NCc1nc(-c2ccccc2)no1`, 10.2% (inactive). The result for `Cc1ccc(Nc2nc(N)c([N+](=O)[O-])c(N3CCOCC3)n2)cc1` reads 9.48% (inactive); that for `COc1ccc(Nc2nc(N)c([N+](=O)[O-])c(N3CCOCC3)n2)cc1`, 10.9% (inactive); that for `Cc1cc(/C=C(\C#N)C(=O)O)c(C)n1C1CC1`, 11.4% (inactive). Under `O=C(N/N=C/c1ccc(OCc2ccc(F)cc2)cc1)c1ccccc1` stands 1.09% (inactive); under `CCOC(=O)C1CCCN(C(=O)Cn2sc3nc(C)cc(C)c3c2=O)C1` (configuration not stated), 73.4% (inactive); under `Cc1cccc(N2CCN(C(=O)Cn3nc(C)n4cccc4c3=O)CC2C)c1` (configuration not stated), 8.5% (inactive). Consider `Cc1cc(C)c2c(=O)n(CC(=O)N3CCC(Cc4ccccc4)CC3)sc2n1`, for which the inhibition is 3.6% (inactive). Under `Cc1nn(CC(=O)N2CCC(N3CCCCC3)CC2)c(=O)c2c1sc1ccccc12` stands 17.6% (inactive); under `CN1CCN(c2ccc(Cl)cc2NC(=O)c2ccc(=O)n(C)n2)CC1`, 22.8% (inactive). Under `CC(C)c1ccc2[nH]c(O)c(N=NC(=O)c3cccc(S(=O)(=O)Nc4ccccc4Cl)c3)c2c1` stands -4.52% (inactive); under `COc1ccccc1C(=O)NNC(=O)c1sccc1-n1cccc1`, 8.72% (inactive); under `CN(C)CCCN1c2ccccc2Sc2ccccc21`, 33% (inactive).

`CCN(CC)CCN1c2ccccc2Sc2ccccc21`: the inhibition was 34.5% (inactive). Consider `CCCCN(C(=O)c1ccc([N+](=O)[O-])o1)c1c(N)n(CC(C)C)c(=O)[nH]c1=O`, for which the inhibition was 20.2% (inactive). The result for `COc1cccc(-c2cc(C(=O)Nc3cc(C)on3)no2)c1` reads 3.2% (inactive); that for `Cc1ccc2oc(=O)c3cnn(CC(=O)NCCCOC(C)C)c3c2c1`, 5.01% (inactive); that for `CCOC(=O)Cc1csc(NC(=O)c2ccc3c(c2)OCO3)n1`, -7.42% (inactive). The result for `COc1cc(/C=C2\SC(c3ccc(C)cc3)=NC2=O)cc(OC)c1OC` reads 14.7% (inactive); that for `COc1ccc(/C=C2/SC(c3ccc(C)cc3)=NC2=O)cc1OC`, 7.06% (inactive); that for `COc1ccc(/C=C2\SC(c3ccc(C)cc3)=NC2=O)cc1OC`, 4.55% (inactive).

Consider `NC1=NC(=O)/C(=C/c2cc(Br)c(O)c(Br)c2)S1`, for which the inhibition was 23.3% (inactive). As to `O=C(Nc1ccc(CN2CCOCC2)cc1)c1ccc(Br)o1`, the inhibition is 4.15% (inactive). The result for `CCCc1nn(-c2cc(Cl)ccc2OC)c2c1C(=O)CC(C)(C)C2` reads 2.88% (inactive); that for `CC(=O)N(c1ccc2oc(=O)sc2c1)S(=O)(=O)c1ccc(C(=O)O)cc1`, 23.9% (inactive); that for `CCCC(=O)N(c1ccc2oc(=O)sc2c1)S(=O)(=O)c1cccs1`, 34.4% (inactive). The result for `CC(C)C(=O)N(c1ccc2oc(=O)sc2c1)S(=O)(=O)c1cccs1` reads 22.8% (inactive); that for `CC(C)C(=O)N(c1ccc2oc(=O)sc2c1)S(=O)(=O)c1ccccc1`, 25.6% (inactive); that for `Cc1ccsc1C(=O)OCC(=O)NCc1ccc2c(c1)OCO2`, 20.1% (inactive). On to `O=C(O)C1CC=CCC1C(=O)N1CCCC1` (configuration not stated), for which the inhibition is -0.98% (inactive). The result for `O=C1NC(=O)/C(=C\c2ccsc2)N1` reads 2.09% (inactive); that for `COCOc1cc(O)c2c(=O)c(OCOC)c(-c3ccc(OCOC)c(OCOC)c3)oc2c1`, 7.99% (inactive). Under `COc1c(-c2ccc(O)c(O)c2)oc2cc(O)cc(O)c2c1=O` stands 9.05% (inactive); under `CCn1c(SCC(=O)Nc2nccs2)nnc1-c1ccc(S(=O)(=O)N2CCCCCC2)cc1`, -0.295% (inactive). On to `Cc1ccc(S(=O)(=O)N2CCCC(C(=O)NCC3CCCO3)C2)cc1` (configuration not stated), for which the inhibition was 3.23% (inactive). Under `O=S(=O)(c1ccc(Cl)cc1)N1CCCCCC1` stands 20.7% (inactive); under `CN1CCN(S(=O)(=O)c2ccc(Cl)cc2)CC1`, 0.99% (inactive); under `CC1CN(S(=O)(=O)c2ccccc2)C(C)CN1S(=O)(=O)c1ccccc1` (configuration not stated), 8.4% (inactive). Under `Cc1ccc(S(=O)(=O)N2CCN(S(=O)(=O)c3ccccc3)C2)cc1` stands 6.18% (inactive); under `CCCN(CCC)C(=O)Cc1coc2ccc3ccccc3c12`, 3.36% (inactive). Under `Cc1cc2cc(CNC(=O)Nc3ccccc3)ccc2n1C` stands 4.59% (inactive). For the compound `O=C1NCCN/C1=C\C(=O)c1ccc(Cl)cc1`, the inhibition was 12.3% (inactive). Under `CCOc1ccc(NC(=O)COn2nnc3ccc(S(=O)(=O)N4CCOCC4)cc32)cc1` stands 11.2% (inactive). Under `Cc1c2cc(O)c(=O)cc-2oc2cc(O)c(O)cc12` stands 57.6% (inactive); under `CCOc1ccccc1-c1c2cc(O)c(=O)cc-2oc2cc(O)c(O)cc12`, 15.8% (inactive); under `COc1ccc(OC)c(-c2c3cc(O)c(=O)cc-3oc3cc(O)c(O)cc23)c1`, 73.4% (inactive). Under `O=c1cc(-c2ccccc2[N+](=O)[O-])oc2ccccc12` stands 1.45% (inactive). `CCOc1ccccc1NC(=O)CSc1nnc(CNC(=O)c2cc(OC)c(OC)c(OC)c2)o1`: the inhibition is 5.49% (inactive). The result for `COc1ccccc1CNC(c1ccccc1)c1ccccc1` reads 21.1% (inactive); that for `COc1ccc(C2NC(c3ccc(OC)c(OC)c3OC)C(C)C(=O)C2C)c(OC)c1OC` (configuration not stated), -0.23% (inactive); that for `CCc1c(C)nc(N)nc1Cl`, 10.9% (inactive). The result for `CCOC(=O)C(Sc1cc(C)nc(N)n1)C(C)=O` (configuration not stated) reads 7.31% (inactive). As to `O=C1C=C(Nc2ccc(Cl)cc2)CC(c2ccco2)C1` (configuration not stated), the inhibition was 24.2% (inactive). The result for `O=C1C=C(Nc2cccc(O)c2)CC(c2ccco2)C1` (configuration not stated) reads 6.63% (inactive); that for `COc1ccccc1-c1ocnc1C(=O)N1CCN(S(=O)(=O)c2ccc(NC(C)=O)cc2)CC1`, 4.74% (inactive). The result for `CCOC(=O)c1c(C)nc2ccccc2c1-c1ccccc1` reads 5.96% (inactive); that for `CN(C)c1ccc(N/C=C/C(=O)C(C)(C)C)cc1`, 27.8% (inactive); that for `O=C(/C=C/Nc1ccccc1)c1ccccc1`, 10.3% (inactive). Under `COc1ccc(N/C=C/C(=O)C(F)(F)F)cc1` stands 9.63% (inactive); under `CN(C)c1ccc(N/C=C/C(=O)c2ccc(F)cc2)cc1`, 18.2% (inactive). As to `Cc1ccc(-c2nn(-c3ccccc3)cc2C(N)=O)o1`, the inhibition is 1% (inactive). The result for `COc1ccc(CN2CCN(C(=O)CCC(=O)Nc3nnc(C(F)(F)F)s3)CC2)cc1F` reads 25.2% (inactive); that for `CCn1c(C)nc2cc(C(=O)N/N=C(\C)c3ccc(N4CCOCC4)cc3)ccc21`, 9.23% (inactive).

As to `Oc1c(CN2CCCC(C(F)(F)F)C2)cc(Cl)c2ccccc12` (configuration not stated), the inhibition was 6.33% (inactive). On to `O=C1[C@H]2CCCC[C@H]2C(=O)N1CCCCN1CCN(c2nsc3ccccc23)CC1`, for which the inhibition is 11.2% (inactive). Under `COc1ccc(CN2C(=O)CSCC2=O)cc1OC` stands 23.5% (inactive); under `CC1CCCN(S(=O)(=O)c2cnc[nH]2)C1` (configuration not stated), 16.4% (inactive); under `CC(=O)c1ccc([N+](=O)[O-])c(CS(=O)(=O)c2ccc(Cl)cc2)c1`, 2.52% (inactive). Under `Cc1ccc(S(=O)(=O)Cc2ccc([N+](=O)[O-])cc2)cc1` stands 12.8% (inactive). The result for `C=CCNc1nc(-c2cc3ccccc3o2)cs1` reads 16.7% (inactive); that for `COc1ccc([C@@H]2CC=C(C(=O)O)[C@H](c3cccc(Cl)c3)N2S(=O)(=O)c2ccccc2C)cc1`, 20.5% (inactive). With `COc1ccc(-c2cc(=O)c3c(OC)c(OC)c(OC)c(OC)c3o2)cc1OC`, the inhibition is 8.13% (inactive) and 2.63% (inactive) and 16.4% (inactive). Under `COc1cc(-c2cc(=O)c3c(O)cc(O)cc3o2)ccc1O` stands 11.8% (inactive). The result for `COc1cc(-c2cc(=O)c3c(O)c(OC)c(OC)c(OC)c3o2)cc(OC)c1OC` reads 1.45% (inactive); that for `COc1ccc(-c2cc(=O)c3ccccc3o2)cc1`, 4.04% (inactive).

Turning to `Nc1nnc(-c2cccc([N+](=O)[O-])c2)o1`, the inhibition was -0.81% (inactive). Under `CCCCCCn1cc(C(=O)OCC)c(=O)c2cc(F)c(F)cc21` stands 20.5% (inactive); under `CCC(C)C(NC(=O)C(N)CC(C)C)C(=O)NC(CCC(=O)OCc1ccccc1)C(N)=O` (configuration not stated), -6.23% (inactive). Under `O=C(O)c1ccc(NCc2cccs2)cc1` stands 5.7% (inactive). Under `O=C(O)c1cc(NCc2cccs2)ccc1N1CCOCC1` stands 16.1% (inactive); under `COC(=O)c1cc(NCc2cccs2)ccc1N1CCOCC1`, 36.1% (inactive). On to `CC(=O)Nc1ccc(NCc2cccs2)cc1`, for which the inhibition was 15.1% (inactive). With `O=C(COC(=O)COc1ccccc1[N+](=O)[O-])Nc1ccc(S(=O)(=O)N2CCCCC2)cc1`, the inhibition is 9.97% (inactive). As for `CC(=O)Nc1ccc(NC(=O)CSc2nnc(NC(=O)c3cccc(F)c3)s2)cc1`, the inhibition is 7.35% (inactive). As to `COc1ccc(CC2(CO)COc3ccccc3C2=O)cc1` (configuration not stated), the inhibition was 18% (inactive). Regarding `CCn1c(SCC(=O)Nc2cc(OC)ccc2OC)nnc1C1CCCCC1`, the inhibition is 5.72% (inactive). Under `CN(C)C(=O)COC(=O)c1cc(Cl)cc(Cl)c1N` stands 7.1% (inactive); under `CCOC(=O)C1=C(CCc2ccccc2)NC(=O)NC1c1ccc(C#N)cc1` (configuration not stated), 13.1% (inactive); under `O=C(Nc1ccc(N2CCOCC2)cc1)C1CCN(S(=O)(=O)c2ccccc2F)CC1`, 13.6% (inactive). The result for `O=C1C(Cl)=C(N2CCOCC2)C(=O)N1c1ccccc1F` reads 11.2% (inactive); that for `O=C1C(Cc2ccccc2)Nc2ncnc(N3CCOCC3)c2N1Cc1ccc(Cl)cc1` (configuration not stated), 9.83% (inactive); that for `Cn1c(=Nc2ccccc2)sc2ccccc21`, -5.34% (inactive). Take `COc1ccc(N=c2sc3ccccc3n2C)cc1`: the inhibition was 7.43% (inactive). The result for `CC1CCCCN1c1ncnc2ccccc12` (configuration not stated) reads 0.555% (inactive).

With `CC(C)OC(=O)Cc1nc2sc(-c3ccccc3)cc2c(=O)[nH]1`, the inhibition is 6.88% (inactive).
